BAZ2B block: inhibitors of human BAZ2B bromodomain | Q9UIF8 | AlphaScreen BAZ2B-H3K14Ac peptide displacement | Potency, µM (highest dose often 114 µM), for inactives: top-dose activity change, negative = inhibition, usual class: inhibitors | hit rate 4.4% among 360,000 | AID 504333; note: % is set by controls: 0 for no effect and ±100 for the full control effect; nearly all actives have a fitted effect of over 60% in size
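Inhibition is scored as reduced AlphaScreen emission. The BAZ2B/b-H3(5-23)K14Ac complex (50 nM each) in PBS pH 7.4, 0.01% Tween-20 meets compound (up to 110 uM) for 30 min at RT before bead addition.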
HP1b binding inh: inhibitors of HP1-beta chromodomain binding to methylated histone tails. AlphaScreen HP1-beta / biotin-H3K9me3 peptide binding. Potency, µM (titrated, usually from 114 µM), inactives show at the top dose activity change, negative = inhibition, usual class: inhibitors. hit rate 0.56% among 390,000. AID 540317; note: nearly all actives have a fitted effect of over 70% in size
Target sequence (P83916 whole entry, looked up): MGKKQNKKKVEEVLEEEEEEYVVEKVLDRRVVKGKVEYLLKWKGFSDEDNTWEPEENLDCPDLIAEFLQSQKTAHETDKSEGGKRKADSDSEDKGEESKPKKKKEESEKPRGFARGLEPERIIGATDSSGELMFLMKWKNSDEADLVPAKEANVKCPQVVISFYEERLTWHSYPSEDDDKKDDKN
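HP1-beta protein (50 nM final) preincubated 30 min at room temperature with biotinylated H3(1-18)K9me3 peptide (50 nM) in PBS pH 7.4, 0.01% Tween-20, then compound added for 30 min. AlphaScreen streptavidin donor/nickel chelate acceptor beads (10 ug/mL final), 30 min dark, luminescence read.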
Sfp inh: inhibitors of Bacillus subtilis Sfp phosphopantetheinyl transferase | Potency, µM, without a hit: largest response in the series, negative = inhibition, usual class: inhibitors | hit rate 3.5% among 310,000 | AID 1490 | Q9F4F7 | Biochemical Sfp PPTase activity, qHTS;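 note: the enzyme is Sfp with the accession as filed and its product quenches rhodamine fluorescence; 0% = enzyme reaction without inhibitor and -100% = no enzyme wells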
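Sfp 15 nM + cpd, 15 min RT; start w/ rhodamine-CoA 5 uM, BHQ-2-YbbR 12.5 uM (final); 50 mM Hepes pH 7.6, 10 mM MgCl2, 0.01% NP-40, 0.01% BSA; read 525/598 nm at 0 and 30 min.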
JMJD2A Tudor inh: JMJD2A Tudor domain (human) inhibition. O75164. AlphaScreen JMJD2A-Tudor / H3K4me3 peptide binding. Potency, µM (top dose mostly 114 µM), inactives show at the highest dose activity change, negative = inhibition, usual class: inhibitors. hit rate 4.4% among 390,000. AID 504339; note: % is set by controls: 0 for no effect and ±100 for the full control effect; nearly all actives have a fitted effect of over 50% in size
G9a inh: inhibitors of human histone lysine methyltransferase G9a. Q96KQ7. G9a H3K9 monomethylation, AlphaScreen, 2 h. Potency, µM (titrated, usually from 102 µM), without a hit: at the top dose activity, negative = inhibition, actives largely listed as inhibitors. hit rate 8.8% among 350,000. AID 504332; note: % is set by controls: 0 for no effect and ±100 for the full control effect; nearly all actives have a fitted effect of over 75% in size
Target sequence (Q96KQ7 913-1193 limits assumed): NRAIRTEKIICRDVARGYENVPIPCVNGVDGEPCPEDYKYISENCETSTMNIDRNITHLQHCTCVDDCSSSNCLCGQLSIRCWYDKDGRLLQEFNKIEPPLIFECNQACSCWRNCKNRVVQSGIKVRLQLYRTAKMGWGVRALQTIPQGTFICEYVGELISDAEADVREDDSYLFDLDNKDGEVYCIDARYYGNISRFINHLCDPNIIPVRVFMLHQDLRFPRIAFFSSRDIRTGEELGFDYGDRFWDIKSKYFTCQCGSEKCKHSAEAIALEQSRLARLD
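Methyltransferase reactions run at room temperature for 2 h (20 nM enzyme, 500 nM biotin-H3K9 peptide, 20 uM SAM) after a 15 min compound preincubation; product detected by AlphaScreen beads and anti-H3K9me1 antibody.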
The depositor's hits bear a star; u = inconclusive; x = not tested or not shown; [ ] = another dose, or the depositor's remark. Only some compounds are listed: those with a hit (about 12% of all), similar ones and a draw of the others. Calls come from the whole dose curve; as a rule, active = well fitted curve in the direction sought with a large enough effect; inconclusive = small, poorly fitted or top-dose-only effect, or another doubt; inactive = no such curve, though single readings can be large; an effect the other way counts as inactive or inconclusive. Potency is the fitted concentration of half-maximal effect.

SMILES	BAZ2B block	HP1b binding inh	Sfp inh	JMJD2A Tudor inh	G9a inh
CCCSc1nc(O)c(C2OC(=O)c3c2ccc(OC)c3OC)c(=O)n1-c1ccccc1 (configuration not stated)	-0.3%	38.8%	16.3%	-17.2%	u
O=C1C=CC(=O)c2c(O)c(CO)c(CO)c(O)c21	x	3.16µM*	x	2.24µM*	x
O=C(CS(=O)(=O)c1ccccc1)Nc1nnc(Cc2ccccc2)s1	-26.2%	-13.4%	44.7µM*	-6.8%	31.6µM*
Cn1c(C2CCCN2C(=O)OC(C)(C)C)n[nH]c1=S (configuration not stated)	-6.7%	6.7%	u	44.7µM*	22.4µM*
Fc1ccccc1OCc1nc(-c2ccc(-n3cccc3)cc2)no1	-13.9%	22.4%	x	-10.4%	-4.7%[59 µM]
CCOC(=O)C1=C(C)NC(C)=C(C(=O)OCC)C1c1cc2ccc(C)cc2[nH]c1=O	u	-4.9%	-12.7%	-18.1%[57.1 µM]	50.1µM*
O=C(Nc1ccccc1Cl)NC1(C(=O)NCC2CCCO2)CCCCC1 (configuration not stated)	-0.2%	20.6%	17.7%	6.4%	7.5%
COc1ccc(/C=C2\C(=O)ON=C2c2ccccc2)cc1OC	2.4%	46.4%	22.4µM*	-11.3%	u
CCOc1ccc(S(=O)(=O)N2CCOCC2)cc1NC(=O)c1ccc(N2CCCC2=O)cc1	-4.1%	18.0%	x	-7.6%	31.6µM*
C[C@@H]1NC(=O)[C@H](CCC(N)=O)NC(=O)c2cc([N+](=O)[O-])cc(I)c2NCCC[C@@H](C(N)=O)NC1=O	-25.3%	18.2%	-6.0%	-15.3%	50.1µM*
COc1ccc(N2CCN(CCCNC(=O)c3nnc(Cc4ccc(F)cc4)o3)CC2)cc1	35.5µM*	6.6%	x	-8.2%	-50.7%[59 µM]
CCOC(=O)c1cc(OC(=O)c2cc(OC)c(OC)c(OC)c2)n(-c2ccccc2)n1	-21.0%	34.5%	x	-18.2%	-0.9%[59 µM]
NC(=O)C1CCN(CC(=O)Nc2ccc(S(=O)(=O)N3CCOCC3)cc2)CC1	0.5%	6.1%	13.9%	-7.0%	-1.2%[59 µM]
O=[N+]([O-])c1cccnc1N1CCN(c2ccccc2F)CC1	u	u	0.6%	50.1µM*	u
COc1ccc(Nc2oc(COc3ccc(C)cc3)nc2C#N)cc1	u	-35.1%	-17.0%	89.1µM*	u
CC(=O)Nc1nc2c(s1)CCc1ccccc1-2	-29.8%	4.7%[57 µM]	-9.3%	-27.3%	-0.5%[59 µM]
Cc1ccsc1C(=O)Nc1nnc(-c2ccco2)o1	79.4µM*	50.7%	8.6%	-27.4%	-10.7%[59 µM]
CCCc1nnc(NC(=O)CS(=O)(=O)c2ccccc2)s1	-1.5%	u	6.3%	u	u
CCCOc1ccc(C(=O)CCC(=O)OCC(=O)Nc2ccc(OCC)cc2)cc1	-4.4%	x	9.9%	x	2.3%[12.7 µM]
c1coc(CNc2nc(-c3cccs3)nc3ccccc23)c1	x	x	x	-29.9%	x
CCN(CC)CCOC(=O)C1(c2ccccc2)CCCC1	-2.1%	37.3%	13.5%	0.0%	-40.7%[12.7 µM]
Cc1onc(-c2ccccc2Cl)c1C(=O)Oc1ccccc1F	112.4%	78.8%	x	42.2%	33.2%[59 µM]
O=C(Nc1c(Cl)ccc2nsnc12)c1ccc([N+](=O)[O-])o1	18.1%	19.9%	2.7%	-8.2%	x
Cc1ccc(-n2cc(CNCCc3ncc(C)[nH]3)c(-c3ccc(F)cc3)n2)cc1	u	-4.8%	56.2µM*	56.2µM*	-22.3%
COc1ccccc1CNC(=O)CSc1ccc(-c2ccccn2)nn1	8.91µM*	23.2%	-5.9%	31.6µM*	7.7%
SMILES	BAZ2B block	HP1b binding inh	Sfp inh	JMJD2A Tudor inh	G9a inh
CC(=O)OCc1nc2sc(C)c(C)c2c(=O)[nH]1	7.2%	70.7%	1.8%	-4.1%	19.7%[59 µM]
O=[N+]([O-])c1ccccc1S(=O)(=O)NCc1ccco1	-22.7%	23.8%	13.4%	-22.4%	-13.0%
COc1cccc(N2CCN(c3ncc4c(n3)CCN(Cc3ccc(Br)cc3)C4)CC2)c1	22.4µM*	-21.2%	x	56.2µM*	6.8%[12.7 µM]
CN(C)c1ccc(CNC(=O)CCCN2C(=O)c3cccnc3Oc3ccc(Cl)cc32)cc1	u	8.3%	x	u	11.2µM*
Clc1cccc(N/N=C(\Cc2nc3ccccc3[nH]2)c2ccccc2)c1	-28.9%	2.3%	45.3%	u	25.1µM*
COC(=O)c1cccc(NC(=S)NCc2ccco2)c1	u	-31.6%	-12.4%	u	x
CC1=CC(C)(C)[N+](C)=CN1c1ccccc1	-7.9%	5.2%	12.8%	-8.7%	6.31µM*
COc1cccc(NC(=O)c2ccc(CNS(=O)(=O)c3ccc4c(c3)C(C)(C)C(=O)N4C)cc2)c1	u	35.6%	x	7.3%	2.1%[59 µM]
O=C(NCCc1ccccc1)C(=O)NCC1OCCN1S(=O)(=O)c1ccc(F)cc1 (configuration not stated)	-6.0%	19.5%	12.5%	-9.9%	12.9%
COc1ccc2c(-c3ccc(OCCN4CCCCC4)cc3)c(-c3ccccc3OC)sc2c1	x	-33.7%	x	28.2µM*	x
COc1cc2c(cc1OC)CN(C(=O)c1ccc([N+](=O)[O-])o1)CC2	-31.1%	-4.3%	3.0%	-27.1%	56.2µM*
CCCC(=O)Nc1ccc2c(c1)nc1n2CCOC1	5.2%	29.9%	13.7%	-6.7%	u
Cc1cccc(C)c1NC(=O)CN(C)C(=O)CCc1nc2sc3c(c2c(=O)[nH]1)CCCC3	u	27.3%	x	-23.6%	10.4%[12.7 µM]
COC(=O)C1Cc2c([nH]c3ccccc23)C(C(C)C)N1 (configuration not stated)	-13.3%	19.8%	-3.2%	-2.0%	44.7µM*
Cc1ccc(NC(=O)NC(=O)CN2CCN(c3ccc(O)cc3)CC2)c(C)c1	u	70.8µM*	50.1µM*	44.7µM*	7.94µM*
COc1ccc(N2CCN(C(=O)c3ccc(CS(=O)c4cccc(C)c4)o3)CC2)cc1 (configuration not stated)	u	22.4%	1.8%	-21.6%	56.2µM*
CCN(CC)CCCNC(=O)c1ccc(OCC(=O)Nc2ccccc2C(F)(F)F)c(OC)c1	-5.0%	27.7%	-0.5%	-8.4%	59.7%
CCOC(=O)C1=C(C)NC(C)=C(C(=O)OCC)C1c1cn(-c2ccccc2)nc1-c1ccco1	-4.5%	33.1%	25.6%	-6.2%[11.4 µM]	1.6%[12.7 µM]
COc1ccc(CCN(C)C(=O)C2CCN(Cc3ccccc3)CC2)cc1OC	12.2%	u	-6.6%	22.4µM*	11.1%
CCS(=O)(=O)NCc1ccc2c(c1)cc(C)n2C	-35.1%	8.1%	-4.5%	-35.4%	-15.7%[59 µM]
CN1C(=O)Cc2cc(S(=O)(=O)N3CCOCC3)ccc21	7.4%	-7.7%	3.7%	-6.3%[57.1 µM]	39.8µM*
COc1ccc(-c2cc(C)no2)cc1S(=O)(=O)N1CC(C)Oc2ccccc21 (configuration not stated)	u	13.9%	x	-17.5%	-19.9%[59 µM]
COc1ccc(/C=C2/C(=O)ON=C2c2ccccc2)cc1OC	u	3.8%	35.5µM*	79.4µM*	7.4%[0.501 µM]
CCCCNCc1cc(Br)c(OCC(=O)NCc2ccccc2)c(OC)c1	-17.9%	29.4%	6.7%	0.7%	-46.6%
CC1CCCCN1CC(O)COc1ccc(OCC(O)CN2CCCCC2C)cc1 (configuration not stated)	4.0%	18.6%	5.5%	-7.2%	x
CC(=C\c1ccco1)/C=C(\C#N)C(=O)NCCc1c[nH]c2ccccc12	u	9.2%	3.8%	u	12.6µM*
O=C(O)COc1ccccc1/C=N/NC(=O)CSc1nc2ccccc2c(=O)n1-c1ccccc1	u	0.9%	22.0%	-28.1%	-2.5%
O=C(O)CCCCCN1C(=O)C(O)=C(C(=O)/C=C/c2ccccc2)C1c1cccc([N+](=O)[O-])c1 (configuration not stated)	u	27.5%	18.1%	-17.5%	44.7µM*
O=C(O)c1ccc(/C=N/N2CCN(Cc3ccccc3)CC2)cc1	89.1µM*	28.8%	8.2%	-5.4%	u
